# 697 NFkB inh – lowers PMA/ionomycin-induced NF-kB signal in 697 B cells. hit rate 0.33% among 330,000. 697 B-cell NF-kB luciferase reporter, 16 h. inhibition, % at 4 µM. AID 435022; in the data active means inhibition above about 35%
# Mdm2 MdmX PPI – inhibitors of human Mdm2/MdmX interaction. inhibition, % at 8 µM. SaOS-2 split-luciferase Mdm2/MdmX complementation, luminescence. AID 485346. O15151+Q00987. hit rate 3% among 330,000;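 active means inhibition of at least 50% at 8 µM in the primary screen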
# Target sequence (O15151 whole entry, looked up): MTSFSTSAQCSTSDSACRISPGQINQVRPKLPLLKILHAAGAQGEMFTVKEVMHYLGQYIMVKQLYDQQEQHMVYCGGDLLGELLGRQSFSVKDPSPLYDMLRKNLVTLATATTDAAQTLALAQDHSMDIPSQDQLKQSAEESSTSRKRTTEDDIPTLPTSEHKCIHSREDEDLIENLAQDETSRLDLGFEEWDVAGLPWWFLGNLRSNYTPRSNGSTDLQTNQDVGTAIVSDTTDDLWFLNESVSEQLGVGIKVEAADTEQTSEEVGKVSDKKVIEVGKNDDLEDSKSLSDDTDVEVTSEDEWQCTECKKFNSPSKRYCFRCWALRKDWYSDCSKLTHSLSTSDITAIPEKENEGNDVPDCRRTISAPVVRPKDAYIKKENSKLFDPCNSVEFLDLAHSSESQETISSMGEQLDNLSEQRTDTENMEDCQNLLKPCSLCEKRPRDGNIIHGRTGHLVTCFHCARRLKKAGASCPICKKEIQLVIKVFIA
# Target sequence (Q00987 whole entry, looked up): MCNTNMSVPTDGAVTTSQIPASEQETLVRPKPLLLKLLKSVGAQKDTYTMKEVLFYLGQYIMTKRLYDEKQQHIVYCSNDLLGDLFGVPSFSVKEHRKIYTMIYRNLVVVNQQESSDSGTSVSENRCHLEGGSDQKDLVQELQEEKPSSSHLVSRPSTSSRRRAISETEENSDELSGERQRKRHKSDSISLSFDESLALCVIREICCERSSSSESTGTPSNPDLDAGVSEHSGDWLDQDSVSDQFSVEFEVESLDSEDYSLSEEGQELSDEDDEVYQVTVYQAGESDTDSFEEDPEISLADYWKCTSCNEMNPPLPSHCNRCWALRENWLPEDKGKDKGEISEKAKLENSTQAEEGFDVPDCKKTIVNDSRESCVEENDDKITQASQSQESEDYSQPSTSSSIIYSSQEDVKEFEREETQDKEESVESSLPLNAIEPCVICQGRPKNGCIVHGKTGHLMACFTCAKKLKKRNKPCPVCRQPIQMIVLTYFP
# aSyn UTR inh – 5' untranslated region of α-synuclein, MLPCN primary screen; AID 1813; inhibition, % (tested at 7.5 µM); hit rate 0.82% among 300,000; alpha-synuclein 5'UTR reporter, inhibitor activity; in the data active means inhibition above about 60%;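 further: H4 neuroglioblastoma cells stably carrying SNCA 5'UTR luciferase fusion; 0% = DMSO wells and 100% = positive control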
# Jurkat NFkB inh – lowers PMA/ionomycin-induced NF-kB signal in Jurkat cells; AID 435003; inhibition, % at 4 µM; hit rate 0.53% among 330,000; PMA/ionomycin-induced NF-kB luciferase reporter, luminescence; in the data active means inhibition above about 50%
# KLF5 inh – suppresses KLF5 promoter-driven expression. inhibition, % at 5 µM. hit rate 0.23% among 290,000. AID 1700. DLD-1 KLF5 promoter-luciferase reporter, luminescence;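 active means inhibition above a per-plate limit of that plate's mean compound inhibition plus 3 SD, cut at about 60% in these data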;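 further: 0% = DMSO wells and 100% = LY294002 at 200 µM; higher means less KLF5 promoter-driven luciferase light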
# Gli-Sufu block – Gli-Sufu pathway antagonism. Sufu-KO-LIGHT fibroblasts, Gli luciferase reporter luminescence. inhibition, % at 5 µM. hit rate 0.74% among 340,000. AID 588413;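 active means inhibition above about 55%, limit read from the data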;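 further: 0% = DMSO-treated cells and 100% = wells with medium but no cells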
# Mdm2 MdmX conf – human Mdm2/MdmX binding inhibition, confirmed; shares compounds with Mdm2 MdmX PPI; luminescent assay; inhibition, % at 8 µM; hit rate 55% among 10,000; AID 489028; in the data active means inhibition above about 40%
# FLuc counter – inhibits full-length luciferase, flagging false Mdm2/MdmX hits; SaOS-2 full-length luciferase counterscreen, luminescence; hit rate 77% among 6,200; shares compounds with Mdm2 MdmX PPI; AID 504607; inhibition, % at 8 µM;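 active means mean inhibition at 8 µM reaching about 37%, which flags the compound as non-specific, limit read from the data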;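 further: p53-null SaOS-2 cells with luciferase driven by a doxycycline-inducible promoter; compound on cells about two nights before reading with doxycycline added after day one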
# Active calls of the source: *; i = inactive; u = inconclusive; x = not tested or not shown. In the library only some 4.1% were active in any assay of this set; here they are far more common.
SMILES,697 NFkB inh,Mdm2 MdmX PPI,aSyn UTR inh,Jurkat NFkB inh,KLF5 inh,Gli-Sufu block,Mdm2 MdmX conf,FLuc counter
NC(=O)COC(=O)/C=C/c1cccc(Br)c1,24,-1,11,9,-9,6,x,x
COc1ccc(-c2csc(NC(=S)NC(=O)c3ccco3)n2)cc1Br,-11,82*,4,11,-40,-9,56*,23
CCOC(=O)C1CCN(C(=O)Cn2nc(CC)n3cccc3c2=O)CC1,5,5,-12,4,-24,-12,x,x
CN1CC(=O)N2C(c3ccc(Cl)cc3)c3[nH]c4ccccc4c3C[C@H]2C1=O (stereo not given in full),21,52*,-13,-11,-22,10,14,x
COc1ccc2nc3cc(Cl)ccc3c(Nc3cc(CN4CCCC4)c(O)c(CN4CCCC4)c3)c2n1,-16,99*,104*,21,20,x,53*,77*
COc1ccc(-c2sc3ccc(N4CCOCC4)cc3c2C#CC2(O)CCCCC2)cc1,-10,76*,x,8,x,2,10,x
CC(=O)Nc1ccc(-c2cc(-c3ccccc3)nc(-c3ccccc3)n2)cc1,-37,56*,7,0,-17,1,47*,92*
COc1ccc(/C=N/NC(=O)c2ccc3ccccc3c2)cc1OS(=O)(=O)c1ccc(NC(C)=O)cc1,2,68*,-22,37,11,13,55*,58*
CCCn1c2ccccc2c2nnc(SC(CC)C(=O)Nc3sc4c(c3C#N)CCCC4)nc21 (stereo not given),-29,54*,28,-8,-23,3,23,x
C[C@@H]1CN([C@H](C)CO)C(=O)c2cc(NC(=O)Nc3ccc(C(F)(F)F)cc3)ccc2O[C@H]1CN(C)Cc1ccc(Cl)c(Cl)c1,9,98*,x,5,x,20,47*,20
COc1ccc(C(=O)OCC(=O)Nc2ccc([N+](=O)[O-])cc2OC)c(O)c1,12,84*,10,-8,4,12,8,x
COCC(=O)O[C@]1(CCN(C)CCCc2nc3ccccc3[nH]2)CCc2cc(F)ccc2[C@@H]1C(C)C,1,93*,20,1,x,7,53*,36*
COc1cccc(/C=N/NC(=O)c2c(-c3ccccc3)noc2C)c1O,-14,34,u,14,48,25,x,x
Cc1ccccc1C(=O)NNC(=O)CSc1nc(-c2ccccc2)cc(=O)[nH]1,16,4,-11,14,-33,-12,x,x
CC(C)(C)NC(=O)c1cccc(NC(=O)c2ccco2)c1,0,0,-24,-10,-25,-5,x,x
FC(F)Sc1ccc(NC2=NCCCCC2)cc1,8,14,-5,-10,-9,8,x,x
C/C(=N\NC(N)=S)c1ccccc1,-7,-24,-2,-2,-12,2,x,x
Cc1cccc(Cn2ncc(Cl)c(Cl)c2=O)c1,4,100*,-30,4,-6,-6,84*,51*
O=[N+]([O-])c1ccc(/C=N/NC(=S)Nc2ccc(Cl)cc2Cl)s1,-20,63*,51,-11,-13,14,70*,52*
CS(=O)(=O)c1sc(C#N)c2c1C(=O)CC(c1ccccc1)C2 (stereo not given),1,99*,81*,21,-11,-7,100*,2
Cn1cccc1C(=O)NC(=O)COC(=O)c1ccc(S(C)(=O)=O)c([N+](=O)[O-])c1,-2,64*,x,-4,x,-1,40,40*
C=CCC(Nc1ccccc1)C12C=CC(O1)C(C(=O)OC)=C2C(=O)OC (stereo not given),-57,89*,-36,7,-58,2,46*,31
COc1cccc(Cl)c1NC(=O)N1CCN(c2ccnc3cc(Cl)ccc23)CC1,16,24,0,10,-23,31,x,x
O=C(NCc1ccccc1)C1=C[C@H](c2csc3ccccc23)C[C@H](OCc2ccc(CO)cc2)O1,-137,54*,18,-18,x,18,37,59*
COc1ccc(/C=N/Nc2cc(C)nc(-n3nc(C)cc3C)n2)c(OC)c1,-6,55*,25,13,4,34,38,48*
SMILES,697 NFkB inh,Mdm2 MdmX PPI,aSyn UTR inh,Jurkat NFkB inh,KLF5 inh,Gli-Sufu block,Mdm2 MdmX conf,FLuc counter
C[C@H](CO)N1C[C@H](C)[C@@H](CN(C)C(=O)NC2CCCCC2)Oc2ccc(NC(=O)C3CC3)cc2C1=O,x,x,x,x,x,4,x,x
C=C(CCC(=O)c1ccccc1)C(=O)c1ccccc1,x,x,-23,x,-21,3,x,x
CCC(C)NS(=O)(=O)c1ccc(NC(=O)C(Sc2ccccc2)c2ccccc2)cc1 (stereo not given),14,56*,u,18,8,-1,44*,70*
CN(CC(=O)N1CCN(c2ccccc2)CC1)C1CCCc2ccccc21 (stereo not given),-3,-13,5,6,0,37,x,x
C/C(=C\[C@@H](NP(=O)(c1ccccc1)c1ccccc1)c1ccccc1)CO[Si](c1ccccc1)(c1ccccc1)C(C)(C)C,11,76*,25,14,x,7,10,x
N#CC1(NC(=O)CN2CCN(S(=O)(=O)c3ccccc3F)CC2)CCCC1,11,30,10,3,21,-5,x,x
CCOc1ccc(-c2cc(CCCC(=O)NCCC(C)C)no2)cc1,27,-5,40,-25,4,-5,x,x
CC(=O)OCC1O[C@@H](O[C@@H]2C[C@H]3C(C)(C)[C@H](OC(C)=O)CC[C@]3(C)[C@H]3CC[C@]45C[C@]4(CC[C@H]5[C@@H](C)C[C@@H](O)[C@H](O)C(C)(C)O)[C@@]32C)[C@H](O)[C@@H](O)[C@@H]1O (stereo not given in full),14,93*,32,7,1,x,13,x
Cc1nn(Cc2ccc(Cl)c(Cl)c2)c(C)c1NC(=O)c1sc2ccccc2c1Cl,15,53*,16,-2,-15,-4,14,x
O=C(Nc1cccc2c1CCCC2)c1cc([N+](=O)[O-])ccc1Cl,-9,62*,-79,49,-8,1,21,x
CC(C)CN(C(=O)CN(C)C(=O)c1ccco1)c1c(N)n(CC(C)C)c(=O)[nH]c1=O,-3,-7,-9,-3,x,-13,x,x
CCOc1ccc(-c2nnc(SCC(=O)Nc3ccc4c(c3)c3ccccc3n4CC)n2N)cc1,-22,71*,84*,-6,-2,5,71*,23
NC(=O)c1cc2cc(Cc3ccccc3Cl)ccc2oc1=O,-13,9,16,5,-9,-9,x,x
C[C@@H]1CN([C@@H](C)CO)C(=O)c2cc(NC(=O)CCC(F)(F)F)ccc2O[C@H]1CN(C)Cc1ccc(Cl)c(Cl)c1,-3,47,x,7,x,5,x,x
O=C1N=c2ccccc2=C1c1sc(=S)n(NC(=O)c2ccccc2)c1O,14,-4,13,6,16,-14,x,x
Cc1cc(C)c2cc(C)c(SCC(=O)NCc3ccco3)nc2c1,5,-6,25,6,-29,0,x,x
COCCC(=O)N1CCC(Oc2ccc(C(=O)N3CCCC(COC)C3)cc2)CC1 (stereo not given),0,-10,-1,-1,-24,-9,x,x
O=C(Nc1ccccc1)c1nc[nH]c1C(=O)NCCCCNC(=O)c1[nH]cnc1C(=O)Nc1ccccc1,10,77*,x,1,x,8,45*,90*
Cc1ccc(S(=O)(=O)NCc2ccccn2)cc1C,-5,-2,-6,7,-26,-4,x,x

# Screens: PubChem, several laboratories
